# Data taken from PubChem BioAssay (NCATS).
# Results filed as inconclusive are left out. A call without a number means that no potency is given here. The source made the active and inactive calls. Calls follow the shape of the full dose curve; tested in HEK293 reporter line.
# Assay: qHTS for Inhibitors of the Functional Ribonucleoprotein Complex (vRNP) of Lymphocytic Choriomeningitis Arenaviruses (LCMV): Viability assay - alamar blue signal for LCMV Primary Screen (AID 1347085); also: nearly all actives have a fitted effect of over 80% in size
# Settings: alamar blue viability counter-screen, LCMV vRNP screen cells; series mostly up to 57.5 µM
# Potency is read from the fitted curve at half-maximal effect.
row,Structure (SMILES),Potency
1,CCN(CCO)CCCOc1ccc2c(Nc3cc(CC(=O)Nc4cccc(F)c4)[nH]n3)ncnc2c1,inactive
2,COc1cc2ncnc(Nc3cccc(Cl)c3)c2cc1OC,inactive
3,COC1=C2C[C@@H](C)C[C@H](OC)[C@@H](O)[C@@H](C)C=C(C)[C@H](OC(N)=O)[C@@H](OC)C=CC=C(C)C(=O)NC(=CC1=O)C2=O,13.7 µM (active)
4,O=C(O)C1(Cc2cccc(Nc3nccs3)n2)CCC(Oc2cccc(Cl)c2F)CC1 (centres undefined),inactive
5,COc1c(O)cc(O)c2c(=O)cc(-c3ccccc3)oc12,inactive
6,CN1CCN(c2cccc(Nc3nc4c(-c5ccc(S(C)(=O)=O)cc5)cccn4n3)c2)CC1,inactive
7,O=c1c(O)c(-c2ccccc2)oc2ccccc12,inactive
8,C[C@@H]1C(=O)O[C@H]2[C@H](O)[C@@]34[C@H]5CC(C(C)(C)C)[C@]36[C@H](OC(=O)[C@H]6O)O[C@]4(C(=O)O5)[C@@]12O (some centres undefined),inactive
9,C=C1CCC2C(C)(C)[C@H](O)CC[C@@]2(C)[C@@H]1COc1cc(=O)oc2ccccc12 (some centres undefined),inactive
10,Cc1cccc(Nc2nc(-c3ccncc3)cs2)c1,inactive
11,O=C(c1ccc(C=Cc2n[nH]c3ccccc23)cc1)N1CCNCC1,inactive
12,COc1cc(OC)c(NC(=O)Nc2cc(C)on2)cc1Cl,inactive
13,C=C1C(=O)O[C@H]2[C@H]1[C@H](OC(=O)/C(C)=C\C)C[C@]1(CO1)[C@@H]1[C@H](OC(C)=O)C=C(C)[C@]21O,inactive
14,CN(Cc1nc2c(N)nc(N)nc2[nH]c1=O)c1ccc(C(=O)NC(CCC(=O)O)C(=O)O)cc1 (centres undefined),inactive
